Measurements from PubChem BioAssay AID1159580 (chemical genetic matrix, 2015).
Screen size: about 5,500 compounds; about 2,000 (36%) were called active. Roughly 18% stayed inconclusive and do not appear here. Cut-off read from the data, not from the text of the source: active = normalized growth mostly below about 0.91 (no sharp cut-off); inconclusive = no clear call, values can overlap the other calls; inactive = mostly above about 0.92. The list shows a part of the results.

Assay: chemical genetic growth profiling, strain panel (AID 1159580);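 note: tested at 20 µM; growth read once vehicle control cultures reached saturation at 30 °C; 1 = growth at the plate median or of vehicle wells; lower values mean less growth of the strain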
Details: growth OD

Measured: normalized growth

COc1ccc2c(c1)OCC(Cc1ccc(OC)c(O)c1)C2=O (stereo not drawn)
inactive: S. cerevisiae deletion strains, locus YJR043C, strain POL32, stronger effect = lower value 0.998 | S. cerevisiae deletion strains, locus YJR066W, strain TOR1, stronger effect = lower value 0.904 | S. cerevisiae deletion strains, locus YKL009W, strain mrt4, stronger effect = lower value 0.94 | S. cerevisiae deletion strains, locus YKL068W, stronger effect = lower value 0.97 | S. cerevisiae deletion strains, locus YKL085W, strain MDH1 (second series), stronger effect = lower value 0.969 | S. cerevisiae deletion strains, locus YKL085W, strain MDH1, stronger effect = lower value 0.969 | S. cerevisiae deletion strains, locus YKL160W, strain elf1, stronger effect = lower value 0.925 | S. cerevisiae deletion strains, locus YKL190W, strain CNB1, stronger effect = lower value 0.984 | S. cerevisiae deletion strains, locus YKR001C, strain vps1, stronger effect = lower value 0.964 | S. cerevisiae deletion strains, locus YKR026C, strain gcn3, stronger effect = lower value 0.966 | S. cerevisiae deletion strains, locus YKR091W, strain srl3, stronger effect = lower value 0.962 | S. cerevisiae deletion strains, locus YLL001W, strain dnm1, stronger effect = lower value 0.931 | S. cerevisiae deletion strains, locus YLL026W, stronger effect = lower value 0.957 | S. cerevisiae deletion strains, locus YLL041C, strain sdh2, stronger effect = lower value 0.955 | S. cerevisiae deletion strains, locus YLR027C, strain aat2, stronger effect = lower value 0.933 | S. cerevisiae deletion strains, locus YLR039C, strain RIC1, stronger effect = lower value 1.02 | S. cerevisiae deletion strains, locus YLR058C, strain SHM2, stronger effect = lower value 0.958 | S. cerevisiae deletion strains, locus YLR102C, strain apc9, stronger effect = lower value 0.955 | S. cerevisiae deletion strains, locus YLR113W, strain HOG1, stronger effect = lower value 0.917 | S. cerevisiae deletion strains, locus YLR221C, strain rsa3, stronger effect = lower value 0.923 | S. cerevisiae deletion strains, locus YLR262C, strain YPT6 (second series), stronger effect = lower value 0.985 | S. cerevisiae deletion strains, locus YLR262C, strain YPT6, stronger effect = lower value 0.986 | S. cerevisiae deletion strains, locus YLR268W, strain sec22, stronger effect = lower value 0.976 | S. cerevisiae deletion strains, locus YLR330W, strain CHS5, stronger effect = lower value 0.952 | S. cerevisiae deletion strains, locus YLR342W, strain FKS1 (second series), stronger effect = lower value 0.955 | S. cerevisiae deletion strains, locus YLR342W, strain FKS1, stronger effect = lower value 0.922 | S. cerevisiae deletion strains, locus YLR357W, strain rsc2, stronger effect = lower value 0.998 | S. cerevisiae deletion strains, locus YLR370C, strain arc18, stronger effect = lower value 0.97 | S. cerevisiae deletion strains, locus YLR371W, strain rom2, stronger effect = lower value 0.975 | S. cerevisiae deletion strains, locus YLR384C, strain iki3, stronger effect = lower value 0.948 | S. cerevisiae deletion strains, locus YML016C, strain PPZ1, stronger effect = lower value 0.967 | S. cerevisiae deletion strains, locus YML032C, strain rad52, stronger effect = lower value 0.949 | S. cerevisiae deletion strains, locus YML120C, strain ndi1, stronger effect = lower value 0.938 | S. cerevisiae deletion strains, locus YML124C, strain tub3, stronger effect = lower value 0.954 | S. cerevisiae deletion strains, locus YMR058W, strain fet3, stronger effect = lower value 0.948 | S. cerevisiae deletion strains, locus YMR078C, strain ctf18, stronger effect = lower value 0.95 | S. cerevisiae deletion strains, locus YMR125W, strain sto1, stronger effect = lower value 1.01 | S. cerevisiae deletion strains, locus YMR129W, stronger effect = lower value 0.948 | S. cerevisiae deletion strains, locus YMR223W, strain ubp8, stronger effect = lower value 0.933 | S. cerevisiae deletion strains, locus YMR231W, strain pep5, stronger effect = lower value 0.967 | S. cerevisiae deletion strains, locus YMR307W, strain GAS1, stronger effect = lower value 0.97 | S. cerevisiae deletion strains, locus YNL067W, strain RPL9B, stronger effect = lower value 0.944 | S. cerevisiae deletion strains, locus YNL183C, strain NPR1, stronger effect = lower value 0.933 | S. cerevisiae deletion strains, locus YNL209W, strain ssb2, stronger effect = lower value 0.978 | S. cerevisiae deletion strains, locus YNL233W, strain BNI4, stronger effect = lower value 0.905 | S. cerevisiae deletion strains, locus YNL248C, strain rpa49, stronger effect = lower value 0.919 | S. cerevisiae deletion strains, locus YNL250W, strain rad50, stronger effect = lower value 0.94 | S. cerevisiae deletion strains, locus YNL271C, strain bni1, stronger effect = lower value 0.952 | S. cerevisiae deletion strains, locus YNL298W, strain CLA4, stronger effect = lower value 0.959 | S. cerevisiae deletion strains, locus YNL322C, strain KRE1 (second series), stronger effect = lower value 0.949 | S. cerevisiae deletion strains, locus YNR049C, strain mso1, stronger effect = lower value 0.967 | S. cerevisiae deletion strains, locus YNR052C, strain pop2, stronger effect = lower value 0.937 | S. cerevisiae deletion strains, locus YOL012C, strain htz1 1.16 | S. cerevisiae deletion strains, locus YOL147C, strain pex11, stronger effect = lower value 0.964 | S. cerevisiae deletion strains, locus YOR001W, strain rrp6, stronger effect = lower value 0.898 | S. cerevisiae deletion strains, locus YOR061W, strain CKA2, stronger effect = lower value 0.963 | S. cerevisiae deletion strains, locus YOR069W, strain VPS5, stronger effect = lower value 0.96 | S. cerevisiae deletion strains, locus YOR070C, strain gyp1, stronger effect = lower value 0.968 | S. cerevisiae deletion strains, locus YOR080W, strain dia2, stronger effect = lower value 0.979 | S. cerevisiae deletion strains, locus YOR083W, strain WHI5, stronger effect = lower value 0.911 | S. cerevisiae deletion strains, locus YOR106W, strain vam3, stronger effect = lower value 0.886 | S. cerevisiae deletion strains, locus YOR136W, strain idh2, stronger effect = lower value 0.962 | S. cerevisiae deletion strains, locus YOR144C, strain elg1, stronger effect = lower value 0.95 | S. cerevisiae deletion strains, locus YOR184W, strain ser1, stronger effect = lower value 0.906 | S. cerevisiae deletion strains, locus YOR231W, strain MKK1, stronger effect = lower value 0.998 | S. cerevisiae deletion strains, locus YOR265W, strain rbl2, stronger effect = lower value 0.962 | S. cerevisiae deletion strains, locus YOR270C, strain vph1, stronger effect = lower value 0.823 | S. cerevisiae deletion strains, locus YOR290C, strain snf2, stronger effect = lower value 0.897 | S. cerevisiae deletion strains, locus YOR316C, strain cot1, stronger effect = lower value 0.959 | S. cerevisiae deletion strains, locus YPL051W, strain arl3, stronger effect = lower value 0.939 | S. cerevisiae deletion strains, locus YPL055C, strain LGE1, stronger effect = lower value 0.96 | S. cerevisiae deletion strains, locus YPL078C, strain atp4, stronger effect = lower value 0.914 | S. cerevisiae deletion strains, locus YPL106C, strain sse1, stronger effect = lower value 0.972 | S. cerevisiae deletion strains, locus YPL240C, strain hsp82, stronger effect = lower value 0.946 | S. cerevisiae deletion strains, locus YPL241C, strain CIN2, stronger effect = lower value 0.973 | S. cerevisiae deletion strains, locus YPL256C, strain CLN2, stronger effect = lower value 1.01 | S. cerevisiae deletion strains, locus YPR119W, strain clb2, stronger effect = lower value 0.95 | S. cerevisiae deletion strains, locus YPR141C, strain kar3, stronger effect = lower value 0.971 | S. cerevisiae deletion strains, strain wtn01, stronger effect = lower value 0.95 | S. cerevisiae strains, strain wild type, stronger effect = lower value 0.973
active: S. cerevisiae deletion strains, locus YLR258W, strain gsy2, stronger effect = lower value 0.91 | S. cerevisiae deletion strains, locus YLR320W, strain mms22, stronger effect = lower value 0.835 | S. cerevisiae deletion strains, locus YLR418C, strain cdc73, stronger effect = lower value 0.81 | S. cerevisiae deletion strains, locus YMR205C, strain PFK2, stronger effect = lower value 0.833 | S. cerevisiae deletion strains, locus YNL071W, strain lat1, stronger effect = lower value 0.681 | S. cerevisiae deletion strains, locus YNL307C, strain MCK1, stronger effect = lower value 0.824 | S. cerevisiae deletion strains, locus YPR163C, strain tif3, stronger effect = lower value 0.842 | S. cerevisiae deletion strains, locus YPR167C, strain met16, stronger effect = lower value 0.89
